The whole screen tested about 3,300 compounds, of which about 55 (2%) were called active.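 Rule for the calls: active = growth inhibition above 90%, meaning viable cell count by imaging cut by more than 90% versus vehicle controls; inactive = growth inhibition below 90%.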 Only a selection was taken, and actives are over-represented in it overall.
Test: HT29 colon tumor cell growth inhibition, primary screen, imaging, high content imaging, 48 h, CellTiter-Glo (AID 771);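 for condensed nuclei: condensed means Hoechst nuclear area under control median minus 1.5 SD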
Conditions: HCS imaging cell count, at 10 µM, stronger effect = higher value; for condensed nuclei: measured here: percent cells with condensed nuclei
[1] = measured here: ATP CellTiter-Glo viability inhibition

| SMILES | growth inhibition | condensed nuclei [%] | growth inhibition [1] [%] |
| --- | --- | --- | --- |
| c1ccc2c(c1)[nH]c1cnccc12 | -8.76% (inactive) | 2.05 | – |
| Cc1c2ccncc2c(C)c2c1[nH]c1ccccc12 | 97% (active) | 22.4 | – |
| CC[C@@H](CO)NC(=O)[C@@H]1C=C2c3cccc4c3c(cn4C)C[C@H]2N(C)C1 | 12.4% (inactive) | 0.97 | – |
| CC(C)[C@@]1(NC(=O)[C@@H]2C[C@@H]3c4cccc5[nH]cc(c45)C[C@H]3N(C)C2)O[C@@]2(O)[C@@H]3CCCN3C(=O)[C@H](Cc3ccccc3)N2C1=O | 88.7% (inactive) | 10.3 | – |
| CC1(c2ccccc2)NCCN2C(=O)CSC21 (stereo not given) | -10.3% (inactive) | 1.47 | -1.15 |
| CCOC(=O)[C@@]1(C#N)[C@@H]2C=CC(C(N)=O)=CN2[C@@H](C(N)=O)[C@@H]1c1cccc(Cl)c1 | 1.36% (inactive) | 1.63 | -5.1 |
| Nc1c(C(=O)NCc2ccco2)c2nc3ccccc3nc2n1CCN1CCCCC1 | 96.7% (active) | 15.6 | 86.4 |
| CN1C[C@H](CNC(=O)OCc2ccccc2)C[C@@H]2c3cccc4c3c(cn4C)C[C@H]21 | 93.2% (active) | 18.1 | – |
| COCCOC(=O)c1c(N)n(Cc2ccco2)c2nc3ccccc3nc12 | -45.9% (inactive) | 3.74 | -19.7 |
| CC1(C)CC(=O)C(C=NCCN2CCN(C(=O)Cc3ccc(F)cc3)CC2)=C(O)C1 | 44.1% (inactive) | 1.29 | 0.25 |
| O=C(Nc1ccncc1)c1c(O)c2ccccc2n(Cc2ccccc2)c1=O | -29.4% (inactive) | 1.56 | -27.2 |
| Cc1ccc(C)c(C2(O)CC(C)N(C)CC2C)c1 (stereo not given) | -0.27% (inactive) | 2.34 | 1.07 |
| CCOc1ccc(-n2c(O)c(C=NCCN3CCNCC3)c(=O)[nH]c2=O)cc1 | 46.2% (inactive) | 2.45 | -8.84 |
| COc1ccccc1-n1c(O)c(C=NCCCn2ccnc2)c(=O)[nH]c1=O | -20.9% (inactive) | 3.63 | 8.58 |
| Nc1c(C(=O)NCc2ccco2)c2nc3ccccc3nc2n1Cc1ccc(F)cc1 | 34.1% (inactive) | 1.57 | 32.2 |

— PubChem BioAssay AID771 (SRMLSC, 2007)
